Sampled rows, rich in hits. Any-hit rate of the full collection: about 2.6%.
A549 tox – kills or reduces viability of A549 cells in Nrf2 counter-screen. AID 504648. A549 ARE-Fluc cells, CellTiter-Fluor viability, 18-24 h. actives 0.16% (n = 390,000). Potency, µM (titrated, usually from 46 µM), without a hit: at the top dose activity change, negative = cytotoxicity, hits mostly inhibitors; note: potency is the fitted concentration of half-maximal effect; % is set by controls: 0 for no effect and ±100 for the full control effect
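A549 ARE_Fluc cells in 5% FBS OPTI-MEM were exposed to compounds in concentration-response for 18-24 h at 37 deg C. Viability was read by CellTiter-Fluor fluorescence (Ex 405/Em 525) after 30 min, before the luciferase read.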
TCR activator – activates T cell receptor signaling; primary human leukocytes, anti-CD3, IL-2 HTRF, 48 h; AID 504894; Potency, µM (doses to about 9.22 µM), inactives show at the highest dose activation of IL-2 secretion, hits mostly activators; 330,000 tested, under 10 active; note: % of control where 0% means no effect
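Using a-CD3 beads without co-stimulation, primary human leukocytes were exposed to compounds for 48 hr. An HTRF IL-2 kit measured the cytokine, with europium-to-d2 energy transfer producing emission at 665nm upon 320nm excitation.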
AT treatment – potential ataxia-telangiectasia treatment; Potency, µM (doses to about 57.5 µM), for the others: at the top dose activation, usual class: activators; actives 0.19% (n = 320,000); F2112 A-T fibroblasts, KAP-1 phosphorylation AlphaLISA; neocarzinostatin DNA damage 30 min before lysis; AID 485349; note: potency is the fitted concentration of half-maximal effect; % of control where 0% means no effect; nearly all actives have a fitted effect of over 45% in size
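hTERT-immortalized A-T patient fibroblasts (F2112), 500 cells/well in OPTI-MEM, 1% FBS, got compounds for 60 min, then NCS for 30 min at 37C. Lysates were then assayed for phospho-KAP-1 by AlphaLISA (anti-pKAP1 donor, anti-KAP1 acceptor beads), 6 hr at 25C.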
Nrf2 activator – activators of Nrf2 (ARE) signaling; AREc32 ARE-luciferase reporter (MCF7-derived line), luminescence, 24 h; Potency, µM (top dose mostly 46.1 µM), for the others: at the top dose activation, actives largely listed as activators; actives 0.31% (n = 410,000); AID 624171; note: potency is the fitted concentration of half-maximal effect; % of control where 0% means no effect; nearly all actives have a fitted effect of over 65% in size
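Cells of the AREc32 ARE-luciferase line are plated in OPTI-MEM containing 5% FBS and left overnight at 37 deg C. Compounds are pinned in, incubation continues 24 hr, and firefly luciferase signal is then measured.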
CCT chaperon mod – cytosolic chaperonin activity modulation | activity change, % (no concentration beside the values), hits read low | actives 0.3% (n = 360,000) | purified chaperonin ATPase assay, HTRF ADP detection, 30 min; in the data active = activity change below about -30%; note: % is set by controls: 0 for no effect and ±100 for the full control effect
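Nucleotide hydrolysis assay: TRiC at 20–40 nM final (set by batch activity) with 10 uM ATP, 30 min at 37 °C, in presence of 76 uM compound. Detection by competitive ADP HTRF, 30 min ambient.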
Nrf2 block – Nrf2 pathway inhibition; A549 ARE-Fluc reporter, luciferase luminescence, 18-24 h; Potency, µM (top dose mostly 46 µM), for the others: at the top dose activity change, negative = inhibition, hits mostly inhibitors; actives 2.1% (n = 360,000); AID 504444; note: potency is the fitted concentration of half-maximal effect; % is set by controls: 0 for no effect and ±100 for the full control effect; nearly all actives have a fitted effect of over 60% in size
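Nrf2 activity is the BugLite luminescence, read 15 min after reagent at room temperature, following CellTiter-Fluor cytotoxicity readout (30 min, 37C). Compound titrations were applied for 18-24 h to 5000 A549 ARE_Fluc cells/well in 5% FBS OPTI-MEM.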
The depositor's hits bear a star; ! = repeats disagree; [ ] = remark or other dose. Unless noted, calls come from the whole dose curve; as a rule, active = well fitted curve in the direction sought with a large enough effect; inconclusive = small, poorly fitted or top-dose-only effect, or another doubt; inactive = no such curve, though single readings can be large; an effect the other way counts as inactive or inconclusive.

COc1ccc(C2Nc3ccccc3C(=O)N2Cc2ccc(-c3ccccc3)cc2)cc1COc1ccc(NC(C)=O)cc1 (stereo not given) was read as A549 tox 12% and Nrf2 block 2%.
`c1ccc(CNCc2nnc(-c3cc4ccccc4[nH]3)o2)cc1` gave A549 tox -3% and Nrf2 block 15%.
Cc1cccc2sc(NC(=O)C3CCN(S(=O)(=O)c4cc([N+](=O)[O-])ccc4Cl)CC3)nc12 was read as A549 tox inconclusive, TCR activator 1%[46.1 µM], AT treatment -1%, Nrf2 activator 9%, CCT chaperon mod 1 and Nrf2 block 12µM*.
CCn1c(SCC(=O)Nc2cc(C)on2)nc2sc3c(c2c1=O)CCCC3 was read as A549 tox -15%, TCR activator -8%[46.1 µM], AT treatment 1%, Nrf2 activator 3%, CCT chaperon mod 4 and Nrf2 block -42%.
O=C(Nc1ccccc1C(=O)N1CCCCCC1)c1cccc([N+](=O)[O-])c1 was read as A549 tox inconclusive, TCR activator -1%, AT treatment 17%, Nrf2 activator 2%, CCT chaperon mod -4 and Nrf2 block 6%.
Oc1[nH]c(N=C2N=c3ccccc3=N2)c2ccccc12 was read as A549 tox inconclusive, TCR activator 3%, AT treatment -8%, Nrf2 activator 5.6µM*, CCT chaperon mod -7 and Nrf2 block inconclusive.
`Cc1onc(-c2ccccc2)c1C(=O)OCC(=O)Nc1ccc(OC(F)(F)F)cc1` gave A549 tox -8%, TCR activator -2%, AT treatment 0%, Nrf2 activator 1%, CCT chaperon mod -1 and Nrf2 block 23µM*.
`CC(=O)Nc1nc(=O)c2ccccc2s1` gave A549 tox -1%, TCR activator 6%, AT treatment 7%, Nrf2 activator inconclusive, CCT chaperon mod -1 and Nrf2 block -10%.
For COc1ccc(-c2csc(NC(=O)C3=NN(c4ccccc4)C(=O)CC3)n2)cc1 the results were A549 tox inconclusive, AT treatment 3%, Nrf2 activator -1%, CCT chaperon mod -1 and Nrf2 block 21µM*.
`CC(C1CC1)N(Cc1ccccc1)C(=S)Nc1ccccc1Cl` (stereo not given) gave A549 tox -12%, TCR activator -6%, AT treatment 10%, Nrf2 activator 2%, CCT chaperon mod -1 and Nrf2 block 29µM*.
For O=C(Nc1nc(-c2ccccn2)cs1)c1ccc([N+](=O)[O-])o1 the results were A549 tox -6%, TCR activator -6%, AT treatment -14%, Nrf2 activator 11µM*, CCT chaperon mod -1 and Nrf2 block 5%.
`Cc1c(Cl)cccc1NC(=O)NC1CCCCC1` gave A549 tox 0%, AT treatment 1%, Nrf2 activator 2%, CCT chaperon mod -40* and Nrf2 block inconclusive.
Cc1cc(=O)c2ccccc2n1Cc1ccccc1 was read as A549 tox -7%, TCR activator 2%, AT treatment 3%, Nrf2 activator 6%, CCT chaperon mod -2 and Nrf2 block 16µM*.
Cc1cc2c(N3CCCCC3C)ncnc2s1 (stereo not given) was read as A549 tox -13%, TCR activator -13%, AT treatment -2%, Nrf2 activator 2%, CCT chaperon mod -1 and Nrf2 block 21µM*.
Screening O=C(NCCc1cccs1)c1ccc(Cn2c(SCc3ccc(F)cc3)nc3cccnc32)cc1 returned A549 tox inconclusive, Nrf2 activator 4% and Nrf2 block 18µM*.
Screening CC(=O)Oc1ccc(C2=NN(c3ccccc3)C(c3ccccc3)C2)cc1 (stereo not given) returned A549 tox 7%, TCR activator -5%, AT treatment 35µM*, Nrf2 activator 7%, CCT chaperon mod 0 and Nrf2 block 7%.
For Cc1nc2ccccc2c2oc(C(=O)NCC3COc4ccccc4O3)cc12 (stereo not given) the results were A549 tox -24%, TCR activator -1%[46.1 µM], AT treatment 5%, Nrf2 activator -1%, CCT chaperon mod 0 and Nrf2 block 16µM*.
`O=C(NC1CCCCC1)C(c1cccs1)N(C(=O)c1ccccn1)c1ccccc1` (stereo not given) gave A549 tox -5%, TCR activator 6%[46.1 µM], AT treatment 0%, Nrf2 activator 2%, CCT chaperon mod -7 and Nrf2 block 7%.
For CCn1c(N2CCN(C(=S)Nc3ccc(OC)cc3)CC2)nc2ccccc21 the results were A549 tox -9%, TCR activator -2%, AT treatment 3%, Nrf2 activator 3%, CCT chaperon mod -7 and Nrf2 block 16µM*.
Screening Cc1ccc(CN(Cc2cc3cc4c(cc3[nH]c2=O)OCCO4)Cc2nnnn2Cc2ccco2)cc1 returned A549 tox inconclusive, TCR activator 0%, AT treatment -4%, Nrf2 activator 5%, CCT chaperon mod -1 and Nrf2 block 26µM*.
For COc1ccc(C(=O)NCCc2nnc3ccc(SCC(=O)NCc4ccccc4)nn23)cc1 the results were A549 tox 1%, TCR activator -31%, AT treatment 1%, Nrf2 activator 0%, CCT chaperon mod 0 and Nrf2 block 6%.
Screening CC(=NNc1nc2ccccc2s1)c1ncccn1 returned A549 tox inconclusive, TCR activator -1%, Nrf2 activator 11µM*, CCT chaperon mod 0 and Nrf2 block inconclusive.
`COCCNC(=O)c1onc(CSc2ccncc2)c1C(=O)NCCOC` gave A549 tox 0%, TCR activator 3%, AT treatment -16%, Nrf2 activator 0%, CCT chaperon mod -4 and Nrf2 block 1%.
COc1ccc(/C=C2/CCCC(CN(C)C)C2=O)cc1 (stereo not given) was read as A549 tox 0%, TCR activator -3%, Nrf2 activator 10µM*, CCT chaperon mod 0 and Nrf2 block 8%.
For CCc1ccc(NS(=O)(=O)c2ccc3[nH]c(=O)[nH]c3c2)cc1 the results were A549 tox -2%, TCR activator -5%, AT treatment -5%, Nrf2 activator 0%, CCT chaperon mod -1 and Nrf2 block -11%.

From PubChem
